PubChem BioAssay (NCI)
Compounds without any hit were thinned out: in the full panel of roughly 83,000, 20% have a hit.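 96-well plates, one dose, 48 hours. Percent growth reported; active if below 10.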 Unmarked numbers belong to inactive results. The source made the active and inactive calls.

Assays:
Assay in all cases: NCI-60 one-dose screen, 48 h (100 = growth as untreated, 0 = no growth, -100 = all killed)
Details in all cases: 10 µM
[1] = test system: DU-145 prostate
[2] = test system: K-562 leukemia
[3] = test system: MALME-3M melanoma
[4] = test system: MDA-MB-231 breast
[5] = test system: RXF 393 renal
[6] = test system: SF-268 CNS
[7] = test system: SF-295 CNS
[8] = test system: SF-539 CNS
[9] = test system: UACC-257 melanoma
[10] = test system: M14 melanoma
[11] = test system: HCT-15 colon
[12] = test system: HT29 colon
[13] = test system: SNB-75 CNS
[14] = test system: SNB-19 CNS
[15] = test system: PC-3 prostate
[16] = test system: SK-MEL-5 melanoma
[17] = test system: UACC-62 melanoma
[18] = test system: LOX IMVI melanoma
[19] = test system: SK-MEL-28 melanoma
[20] = test system: U251 CNS

Row | SMILES | growth [1] | growth [2] | growth [3] | growth [4] | growth [5] | growth [6] | growth [7] | growth [8] | growth [9] | growth [10] | growth [11] | growth [12] | growth [13] | growth [14] | growth [15] | growth [16] | growth [17] | growth [18] | growth [19] | growth [20]
1 | COc1ccc(-c2nn(-c3cccc(Cl)c3)cc2-c2cc(-c3cccs3)[nH]c(=S)n2)cc1 | 74.6% | 28.3% | 31.1% | 83.3% | 56.7% | 61.6% | 8.31% (active) | 69.3% | 88.6% | 33.6% | 45.7% | 62.2% | 67.4% | 44.7% | 48.5% | 52.2% | 44.9% | 43.4% | 57.3% | –
2 | CCCCN(CCCC)C(=O)[C@H](CC)[C@@H]1CC[C@@H](C)[C@@H]([C@H](C)[C@@H](O)[C@@H](C)C(=O)[C@H](CC)C2O[C@]3(C=CC(=O)[C@]4(CC[C@@](C)([C@H]5CC[C@](O)(CC)[C@H](C)O5)O4)O3)[C@H](C)C[C@@H]2C)O1 (stereo partly drawn) | 84.9% | 24.4% | -5.97% (active) | 46.8% | 47% | 68.6% | 2.72% (active) | 59.6% | 21.3% | 30% | 54% | – | 33.3% | 27% | 12.5% | 18% | 22.5% | 43.5% | 23.8% | 32.7%
3 | CCOS(=O)(=O)c1c(C(C)C)cc(C(C)C)cc1C(C)C | 103% | 92.8% | 89.6% | 99.5% | 108% | 100% | 98.9% | 99.4% | 105% | 92.8% | 97.2% | – | 96.8% | 103% | 96% | 100% | 98.4% | 101% | 96.5% | 98.6%
4 | NS(=O)(=O)Oc1ccc(-c2ccc3sccc3c2)cc1 | 104% | 96.9% | 106% | 90% | 100% | 102% | 97.2% | 98.9% | 104% | 100% | 103% | 107% | 97.3% | – | 96.5% | 95.9% | 61.6% | 95.2% | 97.6% | 88.8%
5 | CCOC(=O)c1cc(C(=O)c2ccc(OC)c(OC)c2)n2c1ccc1ccc3cccnc3c12 | 21.7% | 14.7% | 40.1% | 45.2% | 24.8% | 51.8% | 12% | 9.16% (active) | 51% | 7.8% (active) | 31.1% | 6.74% (active) | 18% | – | 22.2% | 17.4% | 47.4% | 31.6% | 60.2% | 24.8%
6 | C=CCn1c(SCC(=O)Nc2ccc(C(=O)/C=C/c3ccc(Cl)cc3)cc2)nnc1-c1cc(-c2ccccc2)nc2ccccc12 | 95.6% | 27.6% | 87.1% | 58.3% | 63.9% | 76% | 102% | 69.8% | 93.4% | 76.3% | 8.31% (active) | 40.9% | 59.8% | – | 70.4% | 87.1% | 59.9% | -82.4% (active) | 99.7% | 48.1%
7 | CC1CCCC(C(=O)O)C1C(=O)O (stereo not drawn) | 114% | 87.6% | 87.8% | 92.8% | 94.5% | 105% | 94.8% | 97.8% | 80.8% | 94.7% | 102% | 98.8% | 100% | 101% | 76% | 102% | – | 98% | 111% | –
8 | COC1OC(COS(=O)OC)C(O)C(O)C1OS(=O)OC (stereo not drawn) | 99.5% | 102% | 97.1% | 103% | 111% | 103% | 103% | 98.3% | 99.5% | 96.6% | 96.5% | – | 105% | 103% | 100% | 104% | 107% | 100% | 110% | 99.3%
9 | N=C1S/C(=C/c2ccc(-c3ccc4c(c3)C(=O)NC4=O)o2)C(=O)N1c1ccc(Br)cc1 | 27.8% | 21.5% | 18.3% | 46.5% | -28.5% (active) | 39.3% | 22.1% | 87.8% | 47.7% | 36.7% | 47.1% | 21.9% | -3.31% (active) | 106% | -2.15% (active) | 65.5% | 31.8% | – | -19.1% (active) | –
10 | O=C(CN(C1CCCCC1)C1CCCCC1)Nc1ccc(S(=O)(=O)c2ccc(NC(=O)CN(C3CCCCC3)C3CCCCC3)cc2)cc1 | -47.9% (active) | -29.8% (active) | -67.4% (active) | -49.4% (active) | -61.4% (active) | -7.58% (active) | 14.4% | -89.9% (active) | -17.9% (active) | -59.4% (active) | -33.7% (active) | -84.2% (active) | 55.8% | – | -80% (active) | -76.5% (active) | -20.9% (active) | -81% (active) | 12.2% | -75.9% (active)
11 | COc1cc(/C=C2\CCCC3=C2N=C2SC(C)=CN2C3c2cc(OC)c(OC)c(OC)c2)cc(OC)c1OC (stereo not drawn) | -26.9% (active) | 20.4% | 4.83% (active) | 18.9% | -71.9% (active) | 14.7% | 2.48% (active) | 7.53% (active) | -27% (active) | 2.47% (active) | -65.4% (active) | -49.1% (active) | 59.4% | 52.7% | 44.5% | -71.6% (active) | – | -70.4% (active) | -51.6% (active) | –
12 | CCCCCCCCCCOC(c1ccccc1)c1ccccc1 | 105% | 85.6% | 95.7% | 88.4% | 94.2% | 94.2% | 89.6% | 102% | 102% | 90.9% | 81.1% | 66.7% | 95.1% | – | 83.5% | 104% | 81.5% | 79.6% | 96.2% | 94.2%
13 | COc1ccc(/C=C2\CCCC3=C2N=C2SC(C)=CN2C3c2ccc(OC)cc2)cc1 (stereo not drawn) | 107% | 96.1% | 80% | 101% | 102% | 116% | 106% | 111% | 90.9% | 98.8% | 102% | 104% | 97.7% | 100% | 99.9% | 92.3% | – | 91.5% | 96.2% | –
